Compound activity (PubChem BioAssay)
Sampled rows, rich in hits. Any-hit rate of the full collection: about 3.5%.
mHTT CaM bind = mutant huntingtin-calmodulin interaction inhibitors – biochemical, AlphaScreen, primary screen; inhibition, % at 15 µM; AlphaScreen His-mHTT/GST-CaM binding, luminescence; 190,000 tested, 3.6% active; P42858; AID 1671202, 2021
Pf apPOL inh = Pf-apPOL inhibitors, biochemical, fluorescence. Recombinant Pf-apPOL, molecular beacon fluorescence, 1.5 h. AID 1794808, 2022. 210,000 tested, 0.25% active. inhibition, % at 10 µM. Plasmodium falciparum apicoplast DNA polymerase (apPOL)
Of the large screens only hits and unclear results are named; the others gave an inactive call. Rule as the data show it: active = inhibition above about 50%; inactive = the rest.

COc1ccc(N2CC(c3nnc(NC(=O)Cc4ccc(F)cc4)o3)CC2=O)cc1 (stereo unspecified)	mHTT CaM bind 73
O=C1NC2(CCN(Cc3ccccc3Cl)CC2)N=C1c1ccccc1	none
Cc1cc(C(=O)NC2CC2)c2cc(Cl)ccc2n1	none
CC(=O)NC1CCN(c2ccccc2C(=O)NCC2CCCO2)CC1 (stereo unspecified)	none
Fc1cccc(CN2CCc3nc(N4CCN(c5ncccn5)CC4)ncc3C2)c1	mHTT CaM bind 100
N#CC1=C(N)SC(N)=C(C#N)C1c1ccccc1	none
O=C(Cc1cccc(F)c1)Nc1nnc(C2CC(=O)N(c3ccc(F)cc3)C2)o1 (stereo unspecified)	mHTT CaM bind 73.9
COc1ccc([C@H]2C=C3CNS(=O)(=O)[C@H]3C[C@H]2OC(=O)c2ccc(C(F)(F)F)cc2)cc1	mHTT CaM bind 100
CCc1nnc(NS(=O)(=O)c2ccc(NC(=O)c3ccc(OC)c(OC)c3)cc2)s1	none
COc1ccc(OC)c(NC(=O)N2CC3CCCN3c3ccccc32)c1 (stereo unspecified)	mHTT CaM bind 83
COc1ccccc1N1C(=O)C2C(c3ccc(Cl)cc3)NC(CC(C)C)(C(=O)O)C2C1=O (stereo unspecified)	none
O=C(NCC1CCN(c2ncccn2)CC1)C(=O)Nc1cc2c3c(c1)CCC(=O)N3CCC2	none
CCN(CC)c1ccc(Nc2nc(-c3ccncc3)cs2)cc1	mHTT CaM bind 84.6
O=C(c1ccc(F)cc1)N1CCC(CCNS(=O)(=O)c2cccc(Cl)c2)CC1	none
O=C(NC(N1CCOCC1)C(Cl)(Cl)Cl)c1ccc(Cl)cc1 (stereo unspecified)	none
O=C(Cn1nc([N+](=O)[O-])nc1Br)Nc1cccc([N+](=O)[O-])c1	none
COCC(=O)Nc1cnc(-c2ccccc2)nc1	none
O=[N+]([O-])c1cccc(S(=O)(=O)n2cc(Br)cn2)c1	mHTT CaM bind 80.4
Cc1ccc(N=Cc2cc(Br)cc(Cl)c2O)c(N)c1	mHTT CaM bind 61
Cc1ccnc(NC(c2cccnc2)c2ccc3ccc(C)nc3c2O)c1 (stereo unspecified)	mHTT CaM bind 76
CC(=O)c1ccc(NC(=O)CCCn2nc([N+](=O)[O-])c(Cl)c2C)cc1	none
Cc1ccc(Cn2cc(CCC(=O)NCc3cccnc3)c3ccccc32)cc1	none
O=S(=O)(c1cccn2cnnc12)N(Cc1cccc(F)c1)c1ccc(F)c(F)c1	none
COc1cccc(NC(=O)c2ccc(CN(c3ccccc3)S(C)(=O)=O)cc2)c1	none
CCCn1c(SCc2nc3ccc([N+](=O)[O-])cc3[nH]2)nc2ccccc21	none
COC1CCN(C(=O)c2cccc(C#N)c2)CC1	none
COc1cccc(C2Sc3ccccc3NC3=C2C(=O)c2ccccc23)c1 (stereo unspecified)	mHTT CaM bind 76
COCCCNC(=O)N1CCCC1c1cc(C(C)C)no1 (stereo unspecified)	none
O=C(c1ccc([N+](=O)[O-])o1)n1cnc2ccccc21	none
C=CCc1cccc(C2Nc3ccccc3C(=O)N2O)c1O (stereo unspecified)	Pf apPOL inh 57
O=C(COc1ccc(F)cc1)Nc1nnc(C2CC(=O)N(c3ccc(F)cc3)C2)o1 (stereo unspecified)	mHTT CaM bind 68
COc1cccc2c1OC1(CCCCC1)N1N=C(c3ccc(C)o3)CC21 (stereo unspecified)	mHTT CaM bind 80
CSc1oc(-c2ccc(F)cc2)nc1S(=O)(=O)c1ccc(Cl)cc1	none
COc1cccc(C2=NC(C(C)C)NC(c3cc(Cl)ccc3O)C2)c1 (stereo unspecified)	mHTT CaM bind 52
Cc1cc(C)c(S(=O)(=O)NCCC2CCN(C(=O)c3ccccc3)CC2)cc1C	mHTT CaM bind 64
O=C(O)c1ccc2nc(-c3cccc(-c4nc5ccc(C(=O)O)cc5[nH]4)c3)[nH]c2c1	none (no result: mHTT CaM bind)
Cc1ccccc1-n1nc2c(c1NC(=O)Cc1ccccc1)CS(=O)(=O)C2	none
O=C(CCOc1ccccc1)N(CCN1CCOCC1)c1nc2c(Cl)cccc2s1	mHTT CaM bind 87
Cc1nc(Nc2ccccn2)sc1C(=O)N1CCN(c2ccccc2F)CC1	mHTT CaM bind 59
Cc1nccn1-c1cc(NCCNC(=O)Nc2ccc(F)c(Cl)c2)ncn1	none
Oc1ccc(NCc2cccs2)cc1	mHTT CaM bind 64
O=C(O)CN1C(=O)/C(=C2/SC(N3CCOCC3)=NC2=O)c2cc(Br)ccc21	none
COc1cc(C2C3=C(CC(C)(C)CC3=O)NC3=C2C(=O)c2ccccc23)cc(OC)c1OC (stereo unspecified)	mHTT CaM bind 61
CCNC(=O)c1csc(COc2cc(C)cc(C)c2C)n1	none
O=C(CSCc1ccccc1)N1CCN(c2ccc(-c3cccs3)nn2)CC1	none
CNC(=O)c1cc(C)nc2ccc(C)cc12	Pf apPOL inh 84
O=C(Cc1ccc(F)cc1)Nc1nnc(C2=COCCO2)o1	mHTT CaM bind 51.1
O=C1C2=C(Nc3ccccc3SC2c2ccccc2)c2ccccc21 (stereo unspecified)	mHTT CaM bind 73 (no result: Pf apPOL inh)
CCCCCOC(=O)C1=C(C)NC2=C(C(=O)CC(C)(C)C2)C1c1ccc(OCC)cc1 (stereo unspecified)	none
COc1ccccc1NC(=O)c1c(NCc2sccc2C)sc2c1CCC2	mHTT CaM bind 56.0
CC1CCN(C(=O)C2CCCN(c3cnc4nccnc4c3)C2)CC1 (stereo unspecified)	none
Oc1ccccc1C1OC2CCCCC2C2=CCCCC21 (stereo unspecified)	none
Cc1ccc2nc(C(=O)NCCN3CCc4ccccc4C3)cn2c1	none
O=C(NC1CCCCCC1)c1cc2cc([N+](=O)[O-])ccc2oc1=O	none
CCN1CCn2cc(S(=O)(=O)NCc3ccc(F)c(Cl)c3)cc2C1=O	none
OC(COC1CCCC1)CN1CCc2ccccc2C1 (stereo unspecified)	none
COc1ccc(-c2nc3ccccn3c2NC(=O)c2ccc(Cl)c([N+](=O)[O-])c2)cc1	none
CCOc1ccc(S(=O)(=O)N(C(=O)c2ccncc2)c2ccc3oc4c(c3c2)CCCC4)cc1	none
COCc1[nH]nc2c1C(c1ccc(OC)c(OC)c1)C(C#N)=C(N)O2 (stereo unspecified)	none
CC1CCN(c2nccc(C(=O)N3CCN(c4cccc(Cl)c4)CC3)n2)CC1	none
CC1(C)CC(=O)C(C=NCCN2CCN(C3OC(=O)c4ccccc43)CC2)=C(O)C1 (stereo unspecified)	none
CSc1ccccc1NC(=O)C(c1ccccc1)n1cccc1 (stereo unspecified)	mHTT CaM bind 60.1
O=C(NCc1ccco1)C1CCN(c2ncccc2-c2nc(-c3ccccc3)no2)CC1	none
COc1ccc(C=C2Oc3c(ccc4c3CN(Cc3ccncc3)CO4)C2=O)cc1	mHTT CaM bind 58.1
CSc1cccc(NC(=O)CN2CCC3(CC2)N=C(c2cccc(C)c2)C(=O)N3)c1	mHTT CaM bind 70
Cc1ccc2nsnc2c1NC(=O)c1ccc(Cl)c(Cl)c1	none
CC(C)C(=O)N1CCCC(c2ccnc(Nc3ccccc3)n2)C1 (stereo unspecified)	none
COc1ccc(NC(NC(=O)c2cccc(Cl)c2)C(Cl)(Cl)Cl)cc1 (stereo unspecified)	mHTT CaM bind 65.0
